Compound activity deposited in PubChem by National Center for Advancing Translational Sciences (NCATS).
HPGD block = inhibitors of human 15-hydroxyprostaglandin dehydrogenase (HPGD); purified HPGD, NADH fluorescence kinetic, PGE2 substrate; Potency, µM, for inactives: at the top dose activity change, negative = inhibition, usual class: inhibitors; 150,000 compounds, 4.3% hits; active = well fitted inhibition curve with a large enough effect, not every such curve was filed as active; inconclusive = small, poorly fitted or top-dose-only effect, or another doubt; inactive = no such curve, though single readings can be large or run the other way
Target sequence (P15428 whole entry, looked up): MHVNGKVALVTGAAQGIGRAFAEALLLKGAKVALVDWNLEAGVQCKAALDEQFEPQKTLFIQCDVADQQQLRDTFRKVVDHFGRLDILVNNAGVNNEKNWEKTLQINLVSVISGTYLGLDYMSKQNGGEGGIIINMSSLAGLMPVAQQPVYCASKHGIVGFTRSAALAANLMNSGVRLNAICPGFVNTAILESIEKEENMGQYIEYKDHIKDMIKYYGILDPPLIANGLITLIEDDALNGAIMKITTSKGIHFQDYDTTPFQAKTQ
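20 nM HPGD preincubated 15 min at room temperature with compound in 50 mM Tris-HCl pH 8, 0.01% Tween 20. Started with 1 mM NAD+ and 30 uM prostaglandin E2; NADH fluorescence (360/450 nm) read 5 times over 30-s intervals, last minus first.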
p53ts 39C tox = cytotoxicity in p53ts cells at nonpermissive temperature | AID 902 | Potency, µM (highest dose often 46.1 µM), for the others: at the highest dose activity change, negative = cell killing, actives largely listed as cytotoxic | 130,000 compounds, 1.5% hits | H1299-p53A138V viability at 39C, ATP luminescence, 24 h; note: nearly all actives have a fitted effect of over 55% in size
ALOX12 inhib = blocks human 12-lipoxygenase activity. P18054. purified 12-hLO, xylenol orange hydroperoxide absorbance. Potency, µM (top dose mostly 57.1 µM), for the others: at the highest dose activity change, negative = inhibition, most hits filed as inhibitors. 150,000 compounds, 0.12% hits; note: nearly all actives have a fitted effect of over 55% in size
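Lipoxygenase turnover measured by absorbance at 573 and 405 nm after Fe-XO development. Human 12hLO 150 nM, arachidonate 40 uM, pH 7.0 Hepes buffer with detergent; 15 min compound preincubation, 30 min reaction.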
p53ts 32C tox = kills p53ts cells at the permissive temperature; 130,000 compounds, 0.93% hits; Potency, µM (highest dose often 46.1 µM), for inactives: at the highest dose activity change, negative = cytotoxicity, actives largely listed as cytotoxic; H1299-p53A138V at 32C, ATP luminescence viability, 24 h;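 note: 0% = DMSO and -100% = full killing by reference compound; nearly all actives have a fitted effect of over 55% in size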
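ATP-content luminescence (ATPlite) read-out after 24 h compound exposure at 32C in H1299-p53A138V cells (600/well). Tested up to 46 uM. Normalized to DMSO (0%) and 100 uM tamoxifen (100% killing); Hill-fit AC50.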
Starred values were filed as active, the others as inactive; ? = inconclusive; / = not tested or not shown; ! = not confirmed by another sample; [ ] = another dose, or the depositor's remark. In the library only some 4.4% were active in any assay of this set; here they are far more common. Unless noted, calls come from the whole dose curve; as a rule, active = well fitted curve in the direction sought with a large enough effect; inconclusive = small, poorly fitted or top-dose-only effect, or another doubt; inactive = no such curve, though single readings can be large; an effect the other way counts as inactive or inconclusive. Unless noted, % is set by controls: 0 for no effect and ±100 for the full control effect; potency is the fitted concentration of half-maximal effect.

SMILES	HPGD block	p53ts 39C tox	ALOX12 inhib	p53ts 32C tox
CCOC(=O)c1ccc(NC(=O)c2cccn(Cc3ccccc3F)c2=O)cc1	/	?	/	-11%
Cc1nc2ccccc2c(=O)n1-n1cnnc1	-5%	-8%	0%	21%
C=C(C)CSc1nc2ncc(Cl)cc2[nH]1	13µM*	/	2%	/
CN(C)c1ccc2c(c1)N=C(c1ccco1)OP2(=S)N1CCOCC1 (stereo unspecified)	18µM*	-1%	-6%	11%
CN(C(=O)Cc1ccc(Cl)c(Cl)c1)[C@H](CN1CCCC1)c1cccc(N=C=S)c1	-9%	32µM*	-15%	32µM*
Clc1ccc(N2C[C@H]3CC[C@@H](C2)N3)nn1	/	14%	-10%	-12%
CCN(CC)S(=O)(=O)c1ccc(N=Cc2c(O)n(-c3ccccc3)c(=O)[nH]c2=O)cc1	-26%	7%	-4%	9%
CCC(C(=O)O)C1CCC(C)C(C(C)C(O)C(C)C(=O)C(CC)C2OC3(C=CC(O)[C@@]4(CC[C@](C)(C5CC[C@@](O)(CC)C(C)O5)O4)O3)C(C)CC2C)O1 (stereo partly specified)	-14%	-7%	-6%	33%
CCCCC1C(=O)NC(=S)NC1=O	13µM*	-8%	0%	/
CCNCCC1(CC)C(=O)NC(=O)NC1=O	-3%	-5%[9.22 µM]	5%[11.4 µM]	5%[9.22 µM]
c1ccc(CCN2CCCCCC2)nc1	-14%	-6%[9.22 µM]	-1%[11.4 µM]	-5%[9.22 µM]
c1csc(-c2nnc(Cc3cccc4ccccc34)o2)c1	18µM*	-4%	-4%	6%
COc1ccc2c(c1OC)CN1CCc3cc4c(cc3[C@H]1C2)OCO4	-6%	5%[20.6 µM]	1%[25.6 µM]	-1%[20.6 µM]
Cc1c(Cl)cccc1NC(=O)CN1C(=O)C(C)N=C(c2ccccc2)c2ccccc21 (stereo unspecified)	/	-15%	/	12%
O=C1C=CC(=O)C=C1	-23%	7%	-4%	5%[1.84 µM]
Cc1ccc(C(=O)NC(O)C(Cl)(Cl)Cl)cc1 (stereo unspecified)	14µM*	-6%	3%	/
O=C1C(Cl)=C(N2CCCCCC2)C(=O)N1c1ccccc1	16µM*	8%	-23%	-8%
O=C(O)C(Oc1nc(=S)[nH]c(=S)[nH]1)(c1ccc(Cl)cc1)c1ccc(Cl)cc1	-6%	3%[9.22 µM]	4%[11.4 µM]	-3%[9.22 µM]
CC(C)(C)c1cc(C#N)cc(Br)c1OP(=O)(Oc1c(Br)cc(C#N)cc1C(C)(C)C)c1ccccc1	-9%	0%[9.22 µM]	5%[11.4 µM]	4%[9.22 µM]
Cc1nc2c(=O)n(C)c(=O)nc-2n(C)n1	-18%	2µM*	-17%	1.1µM*
O=C1/C(=C/c2cccc([N+](=O)[O-])c2)N2CCC1CC2	-7%	/	-4%	/
COC(=O)CCCc1[se]c2ccccc2c1I	22µM*	/	0%[0.00818 µM]	/
CC(=O)Oc1ccc(/C=C/c2cc(OC(C)=O)cc(OC(C)=O)c2)cc1	-25%	6.3µM*	-3%	7.9µM*
CCOc1cc(C=C2C(=O)NC(=O)NC2=O)ccc1OS(=O)(=O)c1ccccc1	13µM*	/	-8%	/
Cc1ccc(NC(=O)Cn2c(=O)oc3cc(S(=O)(=O)N4CCCCCC4)ccc32)cc1Cl	/	-12%	/	?
SMILES	HPGD block	p53ts 39C tox	ALOX12 inhib	p53ts 32C tox
COc1ccc(C[C@@H](N)c2ccc(OC)cc2)cc1	2%	-7%[9.22 µM]	1%[11.4 µM]	6%[9.22 µM]
C=CCSc1nnc(NC(=O)c2ccc(Cl)nc2)s1	28µM*	/	-1%	/
CC(=O)OC1=CC2=CC[C@H]3[C@H]4CCC(=O)[C@@]4(C)CC(=O)[C@]3(S)[C@]2(C)CC1	-4%	6%[9.22 µM]	-6%[11.4 µM]	-7%[9.22 µM]
O=C(O)C[C@H]1OCC=C2CN3CC[C@]45c6ccccc6N[C@@H]4[C@H]1[C@H]2C[C@H]35	-7%	-3%[9.22 µM]	2%[11.4 µM]	-2%[9.22 µM]
Oc1ccc(Cl)cc1Sc1cc(Cl)ccc1O	2.5µM*	-10%[9.22 µM]	-28%[11.4 µM]	-12%[9.22 µM]
FC(F)(F)c1nc2ccc(SSc3ccc4nc(C(F)(F)F)[nH]c4c3)cc2[nH]1	4µM*	-7%[9.22 µM]	-1%[11.4 µM]	2%[9.22 µM]
CN1C(=O)C(=Cc2ccccc2OCc2ccc(Cl)cc2)C(=O)N(C)C1=O	22µM*	/	-5%	/
O=C(O)C[C@H]1NCc2cc3ccccc3nc21	-3%	2%[9.22 µM]	4%[11.4 µM]	-1%[9.22 µM]
CCOC(=O)c1c(/N=C/c2c(O)n(-c3ccc(F)cc3)c(=S)[nH]c2=O)sc2c1CCCC2	0%	/	-3%	/
Cc1cccc(N2C(=O)/C(=C/c3ccc(CN(CCC#N)S(C)(=O)=O)o3)C(=O)NC2=S)c1	22µM*	/	?	/
N=C(N)SCc1ccc(Cl)c2ccccc12 (tested in a mixture with another compound)	4.5µM*!	-5%[9.22 µM]	-1%[11.4 µM]	-7%[9.22 µM]
O=C(O)[C@@H](O)[C@@H](O)C1[O][Sb][O][C@@H]1CO (stereo partly specified)	-12%	/	/	/
Cc1nonc1-c1nc(-c2nonc2N)n[nH]1	14µM*	4%	3%	1%
C1C[C@@H]2CN(CCCN3CCOCC3)[C@@H](C1)O2	-4%	-7%[9.22 µM]	-4%[11.4 µM]	-3%[9.22 µM]
Cc1ccc(CNC(=O)C(=O)NCC(c2cccnc2)N2CCN(c3ccc(F)cc3)CC2)cc1 (stereo unspecified)	/	-3%	/	-2%
C=CCN1C(=O)/C(=C/c2ccc3c(c2)CCCN3CCC)C(=O)NC1=S	14µM*	-9%	-18%	-2%
CC(=Nc1c(C)n(C)n(-c2ccccc2)c1=O)c1c(O)n(Cc2ccccc2)c(=O)[nH]c1=O	20µM*	/	-12%	/
Cc1nn(-c2ccccc2)c2c1C(c1ccc(F)cc1F)C(C#N)=C(N)O2 (stereo unspecified)	28µM*	/	-8%	/
C=CCN1CC[C@]23c4c5ccc(O)c4O[C@@H]2/C(=N/NC(=O)c2ccccc2)CC[C@@]3(O)[C@H]1C5	/	12%	-5%	-9%
COc1ccc(/C=C/C(=O)Nc2ccc(C)cc2)cc1	/	-14%	/	?
NNc1nncn1N	-11%	7%[9.22 µM]	-3%[11.4 µM]	-2%[9.22 µM]
O=c1[nH]c(=O)n(Cc2ccc(F)cc2)c(O)c1C=NCc1cccnc1	16µM*	11%	-6%	-8%
O=c1[nH]c(=S)n(Cc2ccco2)c(O)c1C=NCc1cccs1	25µM*	/	-13%	/
C[C@H](CC(C#N)(c1ccccc1)c1ccccc1)N1CCCCC1	-2%	-1%[9.22 µM]	1%[11.4 µM]	-2%[9.22 µM]
Cc1ccc(N2C(=O)NC(=O)/C(=C\C=C\c3ccco3)C2=O)cc1C	10µM*	/	-18%	/
SMILES	HPGD block	p53ts 39C tox	ALOX12 inhib	p53ts 32C tox
C[n+]1c(/C=C\c2ccc(O)c3ncccc23)[se]c2ccccc21	-11%	?	-20%[11.4 µM]	-18%[9.22 µM]
CCN(CC)CCCN=Cc1c(O)n(Cc2ccc(F)cc2)c(=O)[nH]c1=O	-12%	-14%	4%	-19%
Cc1nc2ccc(Nc3nc4cc(S(=O)(=O)N5CCOCC5)ccc4o3)cc2s1	8.9µM*	1%	-2%	20%
Cc1nn(CCC#N)c2c1P(=S)(N1CCCC1)OC(c1ccc(F)cc1)=N2 (stereo unspecified)	20µM*	6%	-13%	8%
COc1cc(=O)[nH]c(SCc2c(F)c(F)c(F)c(F)c2F)n1	16µM*	3%	-5%	-3%
Cc1ccc(N2C(=O)/C(=C/c3ccc(CN(CCC#N)S(C)(=O)=O)o3)C(=O)NC2=S)cc1C	14µM*	/	-27%	/
Cc1ccccc1Cn1cccc(C(=O)Nc2nc3ccccc3s2)c1=O	/	10µM*	/	11%
